Shown are actives, neighbours in structure and some others; about 2.2% of the full set was active somewhere.
M1 PAM: potentiates human M1 receptor response to acetylcholine. activation, % at 3 µM. CHO-K1 hM1, Fluo-8 calcium fluorescence, ACh EC20; 0% = ACh EC20, 100% = maximal ACh. hit rate 0.088% among 360,000. P11229; in the data active = activation above about 19%, passing the limit was not always enough
Target sequence (P11229 whole entry, looked up): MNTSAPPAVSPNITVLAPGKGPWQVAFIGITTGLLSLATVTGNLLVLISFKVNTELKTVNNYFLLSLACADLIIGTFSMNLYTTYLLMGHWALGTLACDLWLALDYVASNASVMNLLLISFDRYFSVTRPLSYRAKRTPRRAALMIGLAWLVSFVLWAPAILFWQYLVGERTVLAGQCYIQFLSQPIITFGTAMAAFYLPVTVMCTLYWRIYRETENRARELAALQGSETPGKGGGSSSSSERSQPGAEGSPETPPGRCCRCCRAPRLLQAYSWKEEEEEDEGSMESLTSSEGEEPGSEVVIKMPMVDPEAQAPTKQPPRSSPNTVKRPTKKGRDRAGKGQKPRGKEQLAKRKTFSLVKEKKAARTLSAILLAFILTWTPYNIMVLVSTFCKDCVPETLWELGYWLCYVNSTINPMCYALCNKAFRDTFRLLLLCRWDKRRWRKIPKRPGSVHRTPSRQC
CHRM4 PAM: potentiates acetylcholine response at human M4 receptor; activation, % at 3 µM; P08173; CHO-K1 hM4/Gqi5, Fluo-8 calcium fluorescence, ACh EC20; 0% = ACh EC20, 100% = maximal ACh; hit rate 0.4% among 360,000;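 active = activation above its plate's cutoff, the mean activation of sample wells plus 3 SD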
CHRM1 antagonist: antagonists of human M1 muscarinic receptor. CHO-K1 hM1, Fluo-8 calcium fluorescence, ACh EC80 antagonist. inhibition, % at 3 µM. hit rate 1.3% among 360,000. AID 588852;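 active = percent inhibition above its own plate's cutoff, namely the mean of that plate's compound wells plus 3 SD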;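 note: peak over basal fluorescence ratio during 140 s after agonist addition; 0% = ACh EC80 plus DMSO and 100% = DMSO alone without agonist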
CHRM4 antagonist: antagonists of human muscarinic M4 receptor (CHRM4); hit rate 0.73% among 360,000; inhibition, % at 3 µM; CHO-hM4 cells, ACh EC80, Fluo-8 calcium fluorescence;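 active = inhibition above its plate's cutoff, the mean inhibition of sample wells plus 3 SD, cut at about 27% in these data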;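 note: 0% = acetylcholine EC80 with DMSO and 100% = DMSO without agonist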
CHRM4 agonist: CHRM4 agonism in calcium assay. P08173. CHO-K1 hM4/Gqi5, Fluo-8 calcium fluorescence; vehicle 0%, full acetylcholine response 100%. activation, % at 3 µM. hit rate 0.14% among 360,000. AID 624127;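 active = activation above the run mean over all test wells plus 3 SD, cut at about 32% in these data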;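 note: peak over basal fluorescence ratio per well then scaled between controls; 0% = DMSO wells and 100% = acetylcholine at EC100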
CHRM1 agonist: activates human CHRM1 receptor; P11229; CHO-K1 hM1, Fluo-8 calcium fluorescence, agonist mode; 0% DMSO, 100% acetylcholine EC100; activation, % at 3 µM; hit rate 0.33% among 360,000;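 active = activation above the run's mean compound activation plus 3 SD, cut at about 16% in these data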;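 note: peak over basal fluorescence ratio within a 140 s kinetic read after compound addition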
* marks the source's active call; other numbers are inactive results.

SMILES	M1 PAM	CHRM4 PAM	CHRM1 antagonist	CHRM4 antagonist	CHRM4 agonist	CHRM1 agonist
O=[N+]([O-])c1cccc(-c2cc3cccc[n+]3cc2-c2cccc([N+](=O)[O-])c2)c1	5.1	1.7	1.1	-0.1	0.1	-9.9
COc1cc2c(cc1OC)[C@H](C)N(C(=O)NCc1ccccc1)CC2	4.3	1.3	-1.7	-9.3	1.4	-1.4
CCN(CC)CCCN(C(=O)c1ccccc1C)c1nc(-c2ccc(OC)cc2)cs1	6.4	-0.3	-17.1	-3.5	1.3	-8.0
CN1CCN(C(=O)N(c2ccccc2)c2ccccc2)CC1	-13.9	-3.6	23.6	3.7	2.4	-7.8
O=C(c1ccc2c(c1)OCCO2)N1CCCCC1	5.5	26.9*	2.6	0.1	1.1	-0.3
CC(C)(C)c1ccc(C(=O)OCCN2CCCCC2)cc1	-29.9	-8.2	45.5*	17.1	4.3	-7.2
COc1ccc(S(=O)(=O)N2CCC(C(=O)Nc3ccccc3N3CCCC3)CC2)cc1OC	-0.4	-3.5	0.9	-4.8	5.2	-4.8
Cc1ccc(-n2c(C)nc3c(cnn3-c3ccc(F)cc3)c2=O)cc1C	-12.1	-7.5	29.0*	-0.7	3.5	1.2
c1ccc(COc2ccc(OCCCCN3CCCCC3)cc2)cc1	-26.0	-15.8	34.6*	-2.4	9.9	-2.8
CC(Oc1ccccc1)C(=O)OCC(=O)Nc1sccc1C(N)=O (stereo not given)	-20.4	-5.4	39.7*	1.7	18.4	1.0
Cc1c(C(=O)OC(C)CCN(C)C)oc2ccccc12 (stereo not given)	-22.1	-20.8	98.5*	30.5*	0.8	-4.7
Cc1c(C(=O)OCC(=O)N(C)c2ccccc2)oc2ccccc12	-21.9	-4.2	33.2*	-10.3	4.7	-4.8
Cc1snc(SCc2ccc(F)cc2)c1C#N	15.2	18.3*	-19.0	-10.8	-1.1	-0.9
Cc1cc(/C=N/n2cnnc2)c(C)n1-c1ccc(OCc2ccccc2F)cc1	-27.4	-15.0	45.5*	30.7*	7.6	-8.9
CC1(C(=O)NS(=O)(=O)C2CC2)CCCN(C(=O)c2ccccc2OC(F)(F)F)C1 (stereo not given)	0.7	8.1	-2.1	-17.6	0.7	-1.2
COc1ccc(-c2cc(C3CCN(c4ccc(C(C)=O)cc4[N+](=O)[O-])CC3)[nH]n2)cc1	-5.8	-9.5	26.8	6.2	6.1	-0.8
CC(=O)Nc1cccc(NC(=O)CSc2nnc3ccc(-c4cccnc4)nn23)c1	-0.3	3.1	-6.4	-5.9	0.6	2.4
Cc1c(C(=O)OCC(=O)N(C)Cc2ccccc2)oc2ccccc12	0.5	4.4	-0.5	-8.4	4.5	-8.4
Oc1c(Cl)cc(Cl)cc1CNn1cnnc1	10.3	-1.7	-2.3	-10.4	0.7	-2.9
CC[C@H](C)[C@H]1CNC(=S)N1CC1CCN(CCC23CC4CC(CC(C4)C2)C3)CC1	-31.3	-14.9	90.1*	67.1*	2.3	-10.7
C/C(=N\NC(=O)c1cc2ccccc2cc1O)c1ccccn1	29.1*	11.0	-22.0	-5.9	3.2	2.3
Cc1c(Cl)c(C(=O)NNC(=S)Nc2ccccc2)nn1C	3.9	-3.9	-17.8	6.5	0.3	-0.7
CCOC(=O)C1(Cc2cccc(F)c2)CCN(Cc2cnn(CC)c2)CC1	-10.2	8.3	1.4	-10.2	4.2	-12.9
CN1CCN(c2ncccc2S(=O)(=O)N2CCCCC2)CC1	-22.0	-13.5	98.8*	69.4*	0.3	-4.8
CC(C)(C)OC(=O)NCCc1nnc(SCC(=O)Nc2cccc(Cl)c2)o1	3.4	-14.0	-2.4	3.1	11.5	-1.0
SMILES	M1 PAM	CHRM4 PAM	CHRM1 antagonist	CHRM4 antagonist	CHRM4 agonist	CHRM1 agonist
O=C(CSCc1ccc(F)cc1)N1CCN(c2ccc(F)cc2)CC1	-1.4	-12.1	-0.3	-0.8	3.4	-2.6
COc1ccccc1-c1noc(CCC(=O)Nc2cccc(C)c2)n1	-0.5	-3.6	-21.3	9.9	2.2	1.1
Cc1cc2cc(CNC(=O)c3cccc([N+](=O)[O-])c3)ccc2n1C	3.4	-11.7	-5.5	2.4	3.6	-7.2
COc1ccc(C2=NS(=O)(=O)N(C)C(C(=O)N3CCC(C(N)=O)CC3)=C2)cc1	4.7	-12.5	-2.2	33.9*	1.0	-1.6
Cc1ccccc1OCc1nc2ccccc2c(=O)n1/N=C/c1cn[nH]c1-c1ccccc1	-14.8	-23.9	29.1*	22.4	17.9	-2.4
CN1CCC(=C(c2ccccc2)c2ccc(Br)cc2)CC1	-14.2	-46.5	53.7*	12.4	11.8	11.0
c1ccc2c(c1)ccc1ncccc12	0.5	21.1*	-1.0	4.5	1.6	-5.8
Cc1ccccc1C(=O)NNC(=S)NC(=O)c1ccccc1	-17.6	-4.5	13.4	0.8	41.0*	63.1*
Cc1c(C(=O)OCC(=O)N2C(C)CCCC2C)oc2ccccc12 (stereo not given)	3.9	-3.6	-11.6	3.3	2.3	-5.5
Cc1ccc(C(=O)N2C(=S)C(c3ccc(F)cc3)=NC23CCN(C)CC3)cc1	-26.9	-3.0	55.7*	1.1	1.4	-7.7
CN(C)c1ccc(/C=N/NC(=O)C2CC2c2ccccc2)cc1 (stereo not given)	0.8	2.9	9.0	-3.1	-1.4	-6.7
O=C(NC(=S)NNC(=O)c1ccccc1O)c1ccc(F)cc1	-9.3	-4.1	1.8	-4.1	16.1	33.4*
OCCC1CN(Cc2ccncc2)CCN1C1CCCC1 (stereo not given)	-9.4	-5.3	11.9	-2.4	0.2	-10.5
CCNC(=O)CCSc1nnc(-c2ccncc2)o1	6.7	24.1*	-4.6	3.1	0.0	-4.4
Cc1ccc(NC(=O)C2CCCNC2=O)nc1 (stereo not given)	8.5	1.7	-11.9	1.4	1.1	-2.0
C[C@H](CO)N1C[C@H](C)[C@H](CN(C)S(=O)(=O)c2cccs2)Oc2ccc(NC(=O)Nc3ccc4c(c3)OCO4)cc2CC1=O	-2.3	-15.7	5.8	40.7*	1.3	-10.1
Cc1ccccc1Oc1ccc2c(c1)[C@@H]1C[C@H](N(C)C(=O)NC3CCCCC3)[C@H]([C@H](C)O)C(=O)N1CC2	4.6	-4.9	-11.2	11.6	-0.8	-4.5
CC1CCCN(S(=O)(=O)c2ccc(NC(=O)CN3CCN(C)CC3)cc2)C1 (stereo not given)	-18.9	6.3	21.8*	10.9	-0.9	-6.1
COc1ccc(-n2nc([N+](=O)[O-])c(=NC3CCN(Cc4ccccc4)CC3)n2O)cc1	-22.9	-17.8	25.4*	27.9*	0.1	-9.8
O=C(N/N=C/C=C/c1ccccc1)C1CC1c1ccccc1 (stereo not given)	5.6	17.3*	-7.0	3.6	3.4	-2.8
COc1ccccc1NC(=O)C1=C(C)Nc2nc(-c3ccc(N(C)C)cc3)nn2C1c1ccncc1 (stereo not given)	1.2	-2.0	-5.2	2.3	2.5	-3.7
CCOC(=O)/C(=C/c1ccc(OC(=O)c2ccccc2)cc1)C(C)=O	7.2	21.2*	-1.1	-1.4	1.4	-7.6
CCCCNc1c(-c2ccc(OC)c(SC3CCCCC3)c2)nc2cnccn12	-4.8	-12.3	12.3	21.7	7.5	-6.2

Screens (PubChem BioAssay)
